From PubChem BioAssay AID1159580 (chemical genetic matrix, 2015)
Several values for one entry are separate records, joined by “and”; a condition that tells them apart may be missing. Equal entries are not always repeated. The campaign covered roughly 5,500 compounds. About 2,000 (36%) were called active. About 18% were inconclusive and are not listed. Cut-off read from the data, not from the text of the source: active = normalized growth mostly below about 0.91 (no sharp cut-off); inconclusive = no clear call, values can overlap the other calls; inactive = mostly above about 0.92. The list shows a part of the results.

Assay: chemical genetic growth profiling, strain panel (AID 1159580);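 note: tested at 20 µM; growth read once vehicle control cultures reached saturation at 30 °C; 1 = growth at the plate median or of vehicle wells; lower values mean less growth of the strain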
Conditions: growth OD

Measured: normalized growth

Cc1cccc(C)c1OCC(C)N (stereo not drawn)
inactive: S. cerevisiae deletion strains, locus YKL009W, strain mrt4, stronger effect = lower value 0.972 | S. cerevisiae deletion strains, locus YKL068W, stronger effect = lower value 0.982 | S. cerevisiae deletion strains, locus YKL085W, strain MDH1 (second series), stronger effect = lower value 1.04 | S. cerevisiae deletion strains, locus YKL085W, strain MDH1, stronger effect = lower value 1.04 | S. cerevisiae deletion strains, locus YKL160W, strain elf1, stronger effect = lower value 1 | S. cerevisiae deletion strains, locus YKL190W, strain CNB1, stronger effect = lower value 0.996 | S. cerevisiae deletion strains, locus YKR001C, strain vps1, stronger effect = lower value 0.99 | S. cerevisiae deletion strains, locus YKR026C, strain gcn3, stronger effect = lower value 0.999 | S. cerevisiae deletion strains, locus YKR091W, strain srl3, stronger effect = lower value 1.01 | S. cerevisiae deletion strains, locus YLL001W, strain dnm1, stronger effect = lower value 1.02 | S. cerevisiae deletion strains, locus YLL026W, stronger effect = lower value 1.02 | S. cerevisiae deletion strains, locus YLL041C, strain sdh2, stronger effect = lower value 1.01 | S. cerevisiae deletion strains, locus YLR027C, strain aat2, stronger effect = lower value 1.01 | S. cerevisiae deletion strains, locus YLR039C, strain RIC1, stronger effect = lower value 1.02 | S. cerevisiae deletion strains, locus YLR058C, strain SHM2, stronger effect = lower value 0.998 | S. cerevisiae deletion strains, locus YLR102C, strain apc9, stronger effect = lower value 0.989 | S. cerevisiae deletion strains, locus YLR113W, strain HOG1, stronger effect = lower value 0.987 | S. cerevisiae deletion strains, locus YLR221C, strain rsa3, stronger effect = lower value 1 | S. cerevisiae deletion strains, locus YLR258W, strain gsy2, stronger effect = lower value 1.01 | S. cerevisiae deletion strains, locus YLR262C, strain YPT6 (second series), stronger effect = lower value 1.01 | S. cerevisiae deletion strains, locus YLR262C, strain YPT6, stronger effect = lower value 0.993 | S. cerevisiae deletion strains, locus YLR268W, strain sec22, stronger effect = lower value 0.993 | S. cerevisiae deletion strains, locus YLR320W, strain mms22, stronger effect = lower value 1.03 | S. cerevisiae deletion strains, locus YLR330W, strain CHS5, stronger effect = lower value 0.992 | S. cerevisiae deletion strains, locus YLR342W, strain FKS1 (second series), stronger effect = lower value 1.01 | S. cerevisiae deletion strains, locus YLR342W, strain FKS1, stronger effect = lower value 1.01 | S. cerevisiae deletion strains, locus YLR357W, strain rsc2, stronger effect = lower value 1.02 | S. cerevisiae deletion strains, locus YLR370C, strain arc18, stronger effect = lower value 1.01 | S. cerevisiae deletion strains, locus YLR371W, strain rom2, stronger effect = lower value 0.988 | S. cerevisiae deletion strains, locus YLR384C, strain iki3, stronger effect = lower value 1.01 | S. cerevisiae deletion strains, locus YLR418C, strain cdc73, stronger effect = lower value 1.03 | S. cerevisiae deletion strains, locus YML016C, strain PPZ1, stronger effect = lower value 0.995 | S. cerevisiae deletion strains, locus YML032C, strain rad52, stronger effect = lower value 1 | S. cerevisiae deletion strains, locus YML120C, strain ndi1, stronger effect = lower value 1 | S. cerevisiae deletion strains, locus YML124C, strain tub3, stronger effect = lower value 0.991 | S. cerevisiae deletion strains, locus YMR058W, strain fet3, stronger effect = lower value 1.02 | S. cerevisiae deletion strains, locus YMR078C, strain ctf18, stronger effect = lower value 0.986 | S. cerevisiae deletion strains, locus YMR125W, strain sto1, stronger effect = lower value 1.01 | S. cerevisiae deletion strains, locus YMR129W, stronger effect = lower value 0.994 | S. cerevisiae deletion strains, locus YMR205C, strain PFK2, stronger effect = lower value 1.03 | S. cerevisiae deletion strains, locus YMR223W, strain ubp8, stronger effect = lower value 1.01 | S. cerevisiae deletion strains, locus YMR231W, strain pep5, stronger effect = lower value 1.01 | S. cerevisiae deletion strains, locus YMR263W, strain SAP30, stronger effect = lower value 0.993 | S. cerevisiae deletion strains, locus YMR307W, strain GAS1, stronger effect = lower value 0.969 | S. cerevisiae deletion strains, locus YNL067W, strain RPL9B, stronger effect = lower value 1.01 | S. cerevisiae deletion strains, locus YNL071W, strain lat1, stronger effect = lower value 1.01 | S. cerevisiae deletion strains, locus YNL153C, strain GIM3, stronger effect = lower value 1.03 and 1 | S. cerevisiae deletion strains, locus YNL175C, strain NOP13, stronger effect = lower value 1 | S. cerevisiae deletion strains, locus YNL183C, strain NPR1, stronger effect = lower value 0.956 | S. cerevisiae deletion strains, locus YNL197C, strain WHI3, stronger effect = lower value 0.992 | S. cerevisiae deletion strains, locus YNL209W, strain ssb2, stronger effect = lower value 1.01 | S. cerevisiae deletion strains, locus YNL224C, strain SQS1, stronger effect = lower value 1 | S. cerevisiae deletion strains, locus YNL233W, strain BNI4, stronger effect = lower value 1.03 | S. cerevisiae deletion strains, locus YNL248C, strain rpa49, stronger effect = lower value 0.991 | S. cerevisiae deletion strains, locus YNL250W, strain rad50, stronger effect = lower value 0.987 | S. cerevisiae deletion strains, locus YNL271C, strain bni1, stronger effect = lower value 0.985 | S. cerevisiae deletion strains, locus YNL298W, strain CLA4, stronger effect = lower value 0.986 | S. cerevisiae deletion strains, locus YNL307C, strain MCK1, stronger effect = lower value 1.02 | S. cerevisiae deletion strains, locus YNL322C, strain KRE1 (second series), stronger effect = lower value 1 | S. cerevisiae deletion strains, locus YNL322C, strain KRE1, stronger effect = lower value 0.991 | S. cerevisiae deletion strains, locus YNR049C, strain mso1, stronger effect = lower value 1 | S. cerevisiae deletion strains, locus YNR052C, strain pop2, stronger effect = lower value 0.977 | S. cerevisiae deletion strains, locus YOL006C, strain TOP1, stronger effect = lower value 1.11 | S. cerevisiae deletion strains, locus YOL012C, strain htz1 1.19 | S. cerevisiae deletion strains, locus YOL147C, strain pex11, stronger effect = lower value 0.99 | S. cerevisiae deletion strains, locus YOR001W, strain rrp6, stronger effect = lower value 0.994 | S. cerevisiae deletion strains, locus YOR061W, strain CKA2, stronger effect = lower value 0.998 | S. cerevisiae deletion strains, locus YOR069W, strain VPS5, stronger effect = lower value 0.988 | S. cerevisiae deletion strains, locus YOR070C, strain gyp1, stronger effect = lower value 0.997 | S. cerevisiae deletion strains, locus YOR080W, strain dia2, stronger effect = lower value 1.01 | S. cerevisiae deletion strains, locus YOR083W, strain WHI5 (second series), stronger effect = lower value 1 | S. cerevisiae deletion strains, locus YOR083W, strain WHI5, stronger effect = lower value 0.993 | S. cerevisiae deletion strains, locus YOR106W, strain vam3, stronger effect = lower value 1.01 | S. cerevisiae deletion strains, locus YOR136W, strain idh2, stronger effect = lower value 0.987 | S. cerevisiae deletion strains, locus YOR144C, strain elg1, stronger effect = lower value 0.991 | S. cerevisiae deletion strains, locus YOR184W, strain ser1, stronger effect = lower value 1.03 | S. cerevisiae deletion strains, locus YOR231W, strain MKK1, stronger effect = lower value 0.999 | S. cerevisiae deletion strains, locus YOR265W, strain rbl2, stronger effect = lower value 1.01 | S. cerevisiae deletion strains, locus YOR270C, strain vph1, stronger effect = lower value 1.05 | S. cerevisiae deletion strains, locus YOR290C, strain snf2, stronger effect = lower value 1 | S. cerevisiae deletion strains, locus YOR316C, strain cot1, stronger effect = lower value 0.977 | S. cerevisiae deletion strains, locus YPL051W, strain arl3, stronger effect = lower value 1 | S. cerevisiae deletion strains, locus YPL078C, strain atp4, stronger effect = lower value 1 | S. cerevisiae deletion strains, locus YPL106C, strain sse1, stronger effect = lower value 1.02 | S. cerevisiae deletion strains, locus YPL240C, strain hsp82, stronger effect = lower value 1.01 | S. cerevisiae deletion strains, locus YPL241C, strain CIN2, stronger effect = lower value 0.995 | S. cerevisiae deletion strains, locus YPL256C, strain CLN2, stronger effect = lower value 0.998 | S. cerevisiae deletion strains, locus YPR119W, strain clb2, stronger effect = lower value 0.993 | S. cerevisiae deletion strains, locus YPR141C, strain kar3, stronger effect = lower value 0.983 | S. cerevisiae deletion strains, locus YPR163C, strain tif3, stronger effect = lower value 0.981 | S. cerevisiae deletion strains, locus YPR167C, strain met16, stronger effect = lower value 0.978 | S. cerevisiae deletion strains, strain wtn01, stronger effect = lower value 0.983 | S. cerevisiae strains, strain wild type, stronger effect = lower value 0.997
